This passage reports growth results from PubChem BioAssay (NCI).

Some test systems named below: DU-145 prostate; K-562 leukemia; MALME-3M melanoma; RXF 393 renal; SF-268 CNS; SF-295 CNS; SF-539 CNS; UACC-257 melanoma; M14 melanoma; HCT-15 colon; HT29 colon; SNB-75 CNS; SNB-19 CNS; U251 CNS; PC-3 prostate; SK-MEL-5 melanoma; UACC-62 melanoma; SK-MEL-28 melanoma.
Holding throughout (assay): NCI-60 one-dose screen, 48 h (100 = growth as untreated, 0 = no growth, -100 = all killed)
Common to all, as to conditions: 10 µM unless noted

Molecules are shown by their SMILES. This is part of a sample that, as a whole, favours compounds with a hit. Of some 83,000 tested, about 20% had one in any assay.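 Note: values are percent growth. 100 is the growth of untreated cells, values between 100 and 0 indicate rising inhibition; between -100 and 0 indicates cell death.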 Values without a mark were called inactive. Calls of active or inactive are those of the source. How the source made its calls: active means growth percent below 10; inactive means the rest.

For the compound `COc1cc(CNC(=O)/C=C/c2ccc3c(c2)OCO3)ccc1OCc1cn(-c2cccc(C(F)(F)F)c2)nn1`, the growth with DU-145 prostate is 30%; in the experiment with K-562 leukemia, 24.7%; in the experiment on MALME-3M melanoma, -11.9% (active); in the experiment with RXF 393 renal it was -28.9% (active); with SF-268 CNS, 39%; in the experiment with SF-295 CNS, -20.7% (active). The growth was -81.2% (active) with SF-539 CNS; 18.1% in the experiment with UACC-257 melanoma; 4.8% (active) in the experiment with M14 melanoma; 38.2% in the experiment on HCT-15 colon; 17.6% in the experiment on HT29 colon; 41.1% in the experiment with SNB-75 CNS. The growth with SNB-19 CNS is 33.1%; in the experiment on U251 CNS, -32.9% (active); with PC-3 prostate, 0.703% (active); with SK-MEL-5 melanoma, 33.2%; with UACC-62 melanoma it was -29.2% (active); in the experiment with SK-MEL-28 melanoma, 5.76% (active).
As to `Cn1nc(C(F)(F)F)cc1-c1cc(Cl)c(COc2ccc(Cl)cc2)c(-c2ccc(Cl)c(C(F)(F)F)c2)c1O`, the growth with DU-145 prostate was 8.66% (active); with K-562 leukemia, 1.2% (active); in the experiment with MALME-3M melanoma, -52.4% (active); with RXF 393 renal it was -47.7% (active); in the experiment with SF-268 CNS it was -0.375% (active); in the experiment on SF-295 CNS, -70.8% (active). The growth in the experiment with SF-539 CNS is -77.9% (active); in the experiment with UACC-257 melanoma, -31.4% (active); in the experiment on M14 melanoma it was -67% (active); in the experiment on HCT-15 colon it was -39.5% (active); with HT29 colon, 6.65% (active); in the experiment with SNB-75 CNS it was -22.5% (active). Further, the growth was -11.5% (active) in the experiment on SNB-19 CNS; -24.8% (active) with U251 CNS; -12.3% (active) in the experiment on PC-3 prostate; -74.4% (active) with SK-MEL-5 melanoma; -86.1% (active) with UACC-62 melanoma; -48.8% (active) in the experiment with SK-MEL-28 melanoma.
With `CCN(CC)C(=O)N/C(N)=N/c1nc2ccccc2s1`, the growth with DU-145 prostate is 48.8%; in the experiment with K-562 leukemia, 30.3%; in the experiment on MALME-3M melanoma, 56.8%; with RXF 393 renal it was 58.5%; in the experiment with SF-268 CNS, 72.6%; in the experiment with SF-295 CNS it was 32.5%. The growth was 69.7% in the experiment on SF-539 CNS; 40.5% with UACC-257 melanoma; 71.9% in the experiment with M14 melanoma; 54% in the experiment with HCT-15 colon; 62.5% in the experiment with HT29 colon; 63.9% in the experiment on SNB-75 CNS. Also, the growth with SNB-19 CNS is 56.5%; with U251 CNS, 66.9%; in the experiment on PC-3 prostate, 54.9%; with SK-MEL-5 melanoma, -24.9% (active); with UACC-62 melanoma it was 43.7%; with SK-MEL-28 melanoma, 75.4%.
Regarding `CN1CCc2c(sc3ncnc(N/N=C/c4ccc(Cl)cc4Cl)c23)C1`, the growth in the experiment with DU-145 prostate is 36.1%; in the experiment with K-562 leukemia, -21.5% (active); in the experiment with MALME-3M melanoma it was -62.4% (active); in the experiment with RXF 393 renal it was -41.8% (active); with SF-268 CNS, 35.8%; with SF-295 CNS, 32.4%. Also, the growth in the experiment on SF-539 CNS was -94.6% (active); in the experiment with UACC-257 melanoma, -12.3% (active); with M14 melanoma, -81.4% (active); in the experiment with HCT-15 colon, 10.2%; in the experiment on HT29 colon, -88.4% (active); in the experiment with SNB-75 CNS, -50.4% (active). Moreover, the growth was 26.8% in the experiment with SNB-19 CNS; 2.63% (active) in the experiment on U251 CNS; 25.3% in the experiment with PC-3 prostate; -89.2% (active) with SK-MEL-5 melanoma; -79.9% (active) in the experiment on UACC-62 melanoma; -33.1% (active) with SK-MEL-28 melanoma.
Consider `CC1=C(C(=O)c2ccccc2)C(c2ccc(-n3cncn3)cc2)n2c(nc3ccccc32)N1` (centres undefined), for which the growth in the experiment with DU-145 prostate is 71.7%; in the experiment with K-562 leukemia it was 74.6%; in the experiment on MALME-3M melanoma, 81%; with RXF 393 renal it was 73.6%; in the experiment with SF-268 CNS, 77.1%; in the experiment on SF-295 CNS, 84%. The growth is 39.1% in the experiment with SF-539 CNS; 89.1% in the experiment with UACC-257 melanoma; 99.2% in the experiment on M14 melanoma; 83.9% in the experiment with HCT-15 colon; 93.7% in the experiment on HT29 colon; 76.4% in the experiment with SNB-75 CNS. In addition, the growth was 74.9% in the experiment on SNB-19 CNS; 71.7% with U251 CNS; 78.7% in the experiment with PC-3 prostate; 89.7% with SK-MEL-5 melanoma; 70.6% with UACC-62 melanoma; 106% in the experiment with SK-MEL-28 melanoma.
With `CC(=O)Oc1ccccc1C(=O)[Se]C(=NC1CCCCC1)NC1CCCCC1`, the growth with DU-145 prostate was -80% (active); in the experiment with K-562 leukemia, 3.88% (active); with MALME-3M melanoma, -91.8% (active); in the experiment on RXF 393 renal it was -99.7% (active); in the experiment with SF-268 CNS it was 8.57% (active); in the experiment with SF-295 CNS it was -78.9% (active). In addition, the growth with SF-539 CNS is -98.7% (active); in the experiment on UACC-257 melanoma it was -89.9% (active); in the experiment on M14 melanoma, -73.7% (active); with HCT-15 colon it was -73.5% (active); in the experiment on HT29 colon it was -60.8% (active); in the experiment with SNB-75 CNS, -63.3% (active). Further, the growth in the experiment with SNB-19 CNS is -94.9% (active); in the experiment on U251 CNS, -87% (active); with PC-3 prostate it was -31% (active); in the experiment with SK-MEL-5 melanoma, -89.3% (active); with UACC-62 melanoma it was -90.7% (active); in the experiment with SK-MEL-28 melanoma, -89.1% (active).
With `COc1ccc([C@H](C)Nc2nc(Cl)nc3ccccc23)cc1`, the growth in the experiment on DU-145 prostate is 74.2%; in the experiment on K-562 leukemia, 9.94% (active); with MALME-3M melanoma, 66.5%; with RXF 393 renal, 78.3%; with SF-268 CNS it was 76.6%; in the experiment with SF-295 CNS it was 20.2%. In addition, the growth with SF-539 CNS was 68.3%; with UACC-257 melanoma it was 48.2%; in the experiment with M14 melanoma it was 78.8%; with HCT-15 colon, 56.1%; in the experiment on HT29 colon, 28.8%; in the experiment with SNB-75 CNS it was 93.4%. Further, the growth in the experiment with SNB-19 CNS was 60.6%; in the experiment with U251 CNS it was 74.2%; with PC-3 prostate, 77.1%; in the experiment on SK-MEL-5 melanoma it was 5.57% (active); with UACC-62 melanoma, 47.8%; with SK-MEL-28 melanoma, 59.9%.
`O=c1c2ccccc2nc(-c2ccccc2)n1/N=C/c1ccc2ccccc2c1`: the growth in the experiment with DU-145 prostate is 55.8%; with K-562 leukemia, 26.7%; in the experiment with MALME-3M melanoma, 59%; with RXF 393 renal, 81.2%; with SF-268 CNS, 49.9%; in the experiment with SF-295 CNS, 46.8%. Besides, the growth in the experiment on SF-539 CNS was 27.2%; with UACC-257 melanoma, 49.3%; in the experiment on M14 melanoma, 57.2%; in the experiment with HCT-15 colon it was 13.1%; with HT29 colon, 19.9%; in the experiment on SNB-75 CNS, 65.8%. Further, the growth in the experiment on SNB-19 CNS was 56.8%; in the experiment on U251 CNS, 31.2%; in the experiment on PC-3 prostate, 53.4%; with SK-MEL-5 melanoma it was 38.5%; with UACC-62 melanoma it was 35.8%; in the experiment with SK-MEL-28 melanoma, 61.7%.
